This passage reports Potency and outcome results from PubChem BioAssay (Tox21).

Test [1] can be described thus: qHTS assay to identify small molecule agonists of H2AX - cell viability counter screen (AID 1224847; calls by dose curve; also: potency is read from the fitted curve at half-maximal effect; nearly all actives have a fitted effect of over 30% in size). The gist of the method:
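We seed wild-type CHO-K1 cells overnight, treat them for 3 hr at 37C with compounds in 15-concentration series, and quantify remaining viability by CellTiter-Glo luminescence.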

Test [2] is described as follows: qHTS RealTime-Glo MT Cell Viability Assay in HEK293 cells - 8 hour (AID 1224887). Also: potency is read from the fitted curve at half-maximal effect; nearly all actives have a fitted effect of over 50% in size. The gist of the method:
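Measured as luminescence from the same continuously cultured HEK293 wells at successive time points (0, 8, 16, 24, 32, 40 h) after compound addition. Reagent present from seeding; dosing at 5 h; incubation 37 C.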
A general note: In qHTS, concentration-response curves come from the screen itself.

In test [3] the target is Estrogen receptor (Homo sapiens) (UniProt P03372). Put plainly: qHTS assay to identify small molecule antagonists of the estrogen receptor alpha (ER-alpha) signaling pathway using the BG1 cell line in the presence of 0.1 nM 17-beta-estradiol (AID 1259244). Also: nearly all actives have a fitted effect of over 50% in size. Also: potency is read from the fitted curve at half-maximal effect. The gist of the method:
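Seeding of stripped-serum-adapted VM7Luc4E2 cells, 24 h attachment, compound transfer, then 0.1 nM final 17beta-estradiol; after 22 h incubation, ONE-Glo reagent and luminescence reading.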

A short description of test [4]: qHTS assay to identify small molecule agonists of the estrogen receptor beta (ER-beta) signaling pathway - cell viability counter screen (AID 1259380). Also: nearly all actives have a fitted effect of over 30% in size. Also: potency is read from the fitted curve at half-maximal effect. An outline of the steps:
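In this qHTS counter screen, HEK293T cells carrying an ER-beta/UAS beta-lactamase reporter, grown in 2% charcoal-stripped FBS, received compound for 16 hr; ATP-based CellTiter-Glo luminescence was then read after 30 min at room temperature.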

A short description of test [5]: qHTS assay to identify small molecule agonists of the progesterone receptor (PR) signaling pathway - cell viability counter screen (AID 1346799; calls by dose curve; also: nearly all actives have a fitted effect of over 45% in size; also: potency is read from the fitted curve at half-maximal effect). The gist of the method: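 Counter screen for cytotoxicity: compound-treated PR-UAS-bla HEK293T cells (16 hr, 37C, 5% CO2) were assayed with CellTiter-Glo, luminescence measured after 30 min at room temperature.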
Test [6] deals with Thyrotropin receptor (Homo sapiens) (UniProt P16473). The test can be described thus: qHTS assay to identify small molecule agonists of the thyroid stimulating hormone receptor (TSHR) signaling pathway (AID 1224843; calls by dose curve; also: nearly all actives have a fitted effect of over 45% in size; also: potency is read from the fitted curve at half-maximal effect). An outline of the steps: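 HEK293/TSHR, 800 cells/well; cpd 30 min RT; add cAMP-d2 + anti-cAMP-cryptate, 1 h RT; fluorescence read on plate reader. 15-pt titration, n=3.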

Test [7] concerns the target Estrogen receptor beta (Homo sapiens) (UniProt Q92731). The test can be described thus: qHTS assay to identify small molecule agonists of the estrogen receptor beta (ER-beta) signaling pathway (AID 1259377; active = well fitted activation curve with a large enough effect in the signal ratio in the repeat runs, not every such curve was filed as active; the % refers to the signal ratio). An outline of the steps:
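A UAS-controlled beta-lactamase reporter in ER-beta-UAS-bla HEK293T cells reports receptor activation. Compounds act for 16 hr at 37C in 2% charcoal-stripped serum, and a FRET substrate is read by fluorescence after 2 hours.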

In test [8] the target is Thyrotropin-releasing hormone receptor (Homo sapiens) (UniProt P34981). The test can be described thus: qHTS assay to identify small molecule antagonists of the thyrotropin-releasing hormone receptor (TRHR) signaling pathway (AID 1346877; active = well fitted inhibition curve with a large enough effect in the repeat runs, not every such curve was filed as active; also: series mostly up to about 51 µM). An outline of the steps:
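Human TRHR in HEK293 cells; inhibition of the intracellular calcium rise triggered by 1 nM TRH was followed by fluorescence over 3 min. Compounds were run at 15 concentrations, three replicates each.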

The nature of test [9]: qHTS assay to identify small molecule antagonists of the estrogen related receptor signaling pathway with the pleiotropic PPARgamma coactivator (PGC) from Tox21 10K library (AID 1224841; call rule not given here; also: potency is read from the fitted curve at half-maximal effect; actives are mostly falling curves and most rising ones were filed inactive; nearly all actives have a fitted effect of over 50% in size). The gist of the method:
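In the PGC/ERR line, DMSO solutions of test chemicals are pin-delivered to 2,000 cells/well six hours after dispensing. Following eighteen hours' incubation, One-Glo reagent is added and luminescence recorded.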

Test [10] can be described thus: qHTS assay for small molecules that induce genotoxicity in human embryonic kidney cells expressing luciferase-tagged ATAD5 (AID 651632). Also: nearly all actives have a fitted effect of over 15% in size. The gist of the method:
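Test compounds were delivered by pin tool onto HEK293T reporter cells (2,000/well) expressing ATAD5 fused to luciferase. After 16 hr at 37C, 5% CO2, Amplite was added for 30 min at room temperature and luminescence was measured.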

Test [11] can be described thus: qHTS assay to test for compound auto fluorescence at 590 nm (red) in HepG2 cells (AID 720674). An outline of the steps: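 Fluorescence at 590 nm emission following 540 nm excitation was recorded from HepG2 wells one hour after compound transfer, with DMSO-only wells as vehicle and Rose Bengal sodium equivalency as the scale.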
The nature of test [12]: qHTS assay to test for compound auto fluorescence at 460 nm (blue) in HEK293 cells (AID 720678). The gist of the method: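 HEK293, 2,000 cells/well, 10% dialyzed FBS; attach 4-5 hr 37C; pin compound or DMSO; o/n 37C/5% CO2; fluorescence 405/460 nm; triamterene-equivalent units.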
The nature of test [13]: qHTS assay to test for compound auto fluorescence at 460 nm (blue) in HEK293 cell free culture (AID 720681). An outline of the steps:
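Compounds were added to cell-free DMEM with 10% FBS and fluorescence read directly. The blue channel used 405 nm excitation and 460 nm emission, with triamterene as the reference fluorophore.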

Test [14] can be described thus: qHTS assay to test for compound auto fluorescence at 535 nm (green) in HEK293 cell free culture (AID 720682). The gist of the method:
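Steps: dispense DMEM/10% FBS into empty wells; pin in compound or DMSO; measure fluorescence at 485/535 nm. Values are fluorescein equivalents.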

Test [15] is described as follows: qHTS assay to test for compound auto fluorescence at 590 nm (red) in HEK293 cell free culture (AID 720683). The gist of the method:
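Cell-free wells of DMEM with 10% FBS received compound, and intrinsic fluorescence was read at excitation/emission 540/590 nm. Values expressed as equivalence to Rose Bengal sodium.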

Test [16] is described as follows: qHTS assay to test for compound auto fluorescence at 590 nm (red) in HepG2 cell free culture (AID 720684). An outline of the steps: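 Rose Bengal sodium served as the reference for red signal. Test compounds were dispensed into serum-containing MEM (10% FBS) without cells, and plates were read at 540/590 nm.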
Test [17] can be described thus: qHTS assay to test for compound auto fluorescence at 460 nm (blue) in HepG2 cell free culture (AID 720685). An outline of the steps: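 Cell-free plates of MEM plus 10% FBS received 23 nL compound or DMSO vehicle; blue-channel (405/460 nm) intensity scored against triamterene as reference fluorophore.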
Test [18] in a line: qHTS assay to test for compound auto fluorescence at 535 nm (green) in HepG2 cell free culture (AID 720686).
Test [19] can be described thus: qHTS assay to test for compound auto fluorescence at 460 nm (blue) in HepG2 cells (AID 720687). An outline of the steps: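 HepG2 cells in MEM with 10% FBS, attached overnight at 37 C, were exposed to compound or DMSO for 1 hr at 37 C, 5% CO2. Blue fluorescence was read at 405/460 nm, with triamterene as reference fluorophore.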
Test [20] in a line: qHTS assay for identifying genotoxic compounds that show differential cytotoxicity against isogenic chicken DT40 cell lines with known DNA damage response pathways - Rev3 mutant cell line (AID 743014). Also: nearly all actives have a fitted effect of over 55% in size. Also: potency is read from the fitted curve at half-maximal effect.

Values without a mark were called inactive. Records with an inconclusive call do not appear. Calls of active or inactive are those of the source. Unless noted, calls follow the shape of the dose curve; as a rule, active = well fitted curve in the direction sought with a large enough effect in the repeat runs; inconclusive = weak or mixed curves; inactive = no such curve, though single readings can be large; an effect the other way counts as inactive or inconclusive.

Sequence of Thyrotropin-releasing hormone receptor (Homo sapiens) (P34981 whole entry, looked up): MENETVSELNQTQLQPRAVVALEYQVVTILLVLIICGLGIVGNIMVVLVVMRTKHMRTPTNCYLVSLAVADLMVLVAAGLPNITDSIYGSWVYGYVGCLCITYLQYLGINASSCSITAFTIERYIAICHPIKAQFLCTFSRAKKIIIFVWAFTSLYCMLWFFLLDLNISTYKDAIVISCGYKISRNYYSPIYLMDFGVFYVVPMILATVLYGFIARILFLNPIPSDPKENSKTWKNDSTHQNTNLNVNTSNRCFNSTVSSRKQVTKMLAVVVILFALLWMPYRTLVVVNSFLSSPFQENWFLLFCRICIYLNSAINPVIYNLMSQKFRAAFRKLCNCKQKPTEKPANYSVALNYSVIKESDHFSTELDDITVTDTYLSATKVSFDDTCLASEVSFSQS
Sequence of Estrogen receptor beta (Homo sapiens) (Q92731 whole entry, looked up): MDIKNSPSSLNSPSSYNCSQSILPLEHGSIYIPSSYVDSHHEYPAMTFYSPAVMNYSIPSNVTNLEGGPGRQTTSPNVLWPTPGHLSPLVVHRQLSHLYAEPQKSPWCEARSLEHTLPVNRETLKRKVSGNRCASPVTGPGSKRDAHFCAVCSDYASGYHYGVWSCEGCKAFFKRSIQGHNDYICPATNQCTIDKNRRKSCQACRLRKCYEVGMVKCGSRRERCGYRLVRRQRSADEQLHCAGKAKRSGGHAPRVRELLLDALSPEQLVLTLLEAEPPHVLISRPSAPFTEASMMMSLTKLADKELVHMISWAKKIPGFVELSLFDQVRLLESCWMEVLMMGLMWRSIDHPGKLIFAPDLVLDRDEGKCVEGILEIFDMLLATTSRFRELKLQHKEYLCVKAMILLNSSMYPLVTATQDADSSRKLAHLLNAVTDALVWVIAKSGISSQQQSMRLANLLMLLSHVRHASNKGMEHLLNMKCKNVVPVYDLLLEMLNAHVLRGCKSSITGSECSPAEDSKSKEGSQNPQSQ
Sequence of Estrogen receptor (Homo sapiens) (P03372 whole entry, looked up): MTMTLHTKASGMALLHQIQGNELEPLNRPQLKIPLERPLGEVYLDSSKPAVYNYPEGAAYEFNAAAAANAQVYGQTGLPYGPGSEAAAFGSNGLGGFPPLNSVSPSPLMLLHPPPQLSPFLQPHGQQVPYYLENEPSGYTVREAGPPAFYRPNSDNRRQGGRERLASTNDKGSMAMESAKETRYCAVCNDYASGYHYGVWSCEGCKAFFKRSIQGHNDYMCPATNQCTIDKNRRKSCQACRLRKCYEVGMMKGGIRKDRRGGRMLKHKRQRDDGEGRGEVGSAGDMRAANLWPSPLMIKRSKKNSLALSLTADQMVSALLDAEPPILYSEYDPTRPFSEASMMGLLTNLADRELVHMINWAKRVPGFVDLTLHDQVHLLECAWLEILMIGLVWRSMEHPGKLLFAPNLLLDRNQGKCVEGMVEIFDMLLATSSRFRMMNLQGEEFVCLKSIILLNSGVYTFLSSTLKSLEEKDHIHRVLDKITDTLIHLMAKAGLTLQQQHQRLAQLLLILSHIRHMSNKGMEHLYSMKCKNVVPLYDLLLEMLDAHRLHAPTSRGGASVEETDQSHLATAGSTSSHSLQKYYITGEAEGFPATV
Sequence of Thyrotropin receptor (Homo sapiens) (P16473 whole entry, looked up): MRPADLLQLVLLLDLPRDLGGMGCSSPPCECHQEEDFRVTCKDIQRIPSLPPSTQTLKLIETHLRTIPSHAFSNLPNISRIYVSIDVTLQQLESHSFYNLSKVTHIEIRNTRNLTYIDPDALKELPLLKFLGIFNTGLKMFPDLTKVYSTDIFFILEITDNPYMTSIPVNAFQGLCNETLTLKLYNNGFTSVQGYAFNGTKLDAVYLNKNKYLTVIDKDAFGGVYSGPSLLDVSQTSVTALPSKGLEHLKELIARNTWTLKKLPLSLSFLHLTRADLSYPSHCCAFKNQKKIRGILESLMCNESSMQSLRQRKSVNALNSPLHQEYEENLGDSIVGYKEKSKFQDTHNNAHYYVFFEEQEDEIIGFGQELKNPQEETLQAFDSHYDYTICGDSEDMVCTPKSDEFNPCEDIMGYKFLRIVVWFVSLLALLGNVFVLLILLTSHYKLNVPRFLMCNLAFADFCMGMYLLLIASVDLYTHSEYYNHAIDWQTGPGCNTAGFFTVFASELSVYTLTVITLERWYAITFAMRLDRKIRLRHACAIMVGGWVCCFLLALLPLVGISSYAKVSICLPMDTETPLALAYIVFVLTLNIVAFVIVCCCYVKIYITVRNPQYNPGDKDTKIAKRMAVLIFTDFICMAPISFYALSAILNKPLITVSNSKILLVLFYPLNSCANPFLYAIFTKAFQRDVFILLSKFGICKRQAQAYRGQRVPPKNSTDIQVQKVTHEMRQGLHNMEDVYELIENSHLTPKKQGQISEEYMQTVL

On to `O=S(=O)(C(Cl)(Cl)Cl)C(Cl)(Cl)Cl`, for which the Potency in test [1] was 89.8 µM (active); in test [2], 15.5 µM (active); in test [3] it was 27.3 µM (active); in [4], 21.7 µM (active). Besides, the Potency entry in test [5] was “inactive”.

For `ClC(Cl)=C(c1ccc(Cl)cc1)c1ccccc1Cl`, the Potency entry in [6], in test [3] and in test [5] was “inactive” throughout. The compound was called inactive in test [7] and in [8].

For the compound `CC(c1ccccc1)(c1ccc(O)cc1)c1ccc(O)cc1`, the Potency in test [9] is 34.4 µM (active); in test [6], 15.4 µM (active); in test [4], 54.5 µM (active). Besides, the Potency entry in [3] was “inactive”. Also, the outcome in test [7] and in test [8] was inactive.

`C[C@]12CC[C@@H](O)C[C@@H]1CC[C@@H]1[C@@H]2CC[C@]2(C)C(=O)CC[C@@H]12`: the Potency in [1] was 101 µM (active); in test [4], 27.3 µM (active); in test [5], 68.6 µM (active).

Regarding `Cc1cc(C)c(C(=O)P(=O)(c2ccccc2)c2ccccc2)c(C)c1`, the results for the Potency in test [9], in test [2] and in [4] were 54.5 µM (active), 43.6 µM (active) and 61.1 µM (active), respectively. Besides, the Potency entry in test [6] and in test [3] was “inactive” throughout.

As to `Cc1cc(C(C)(C)c2ccc(O)c(C)c2)ccc1O`, the Potency entry in test [10], in test [12], in test [13], in test [14], in [17] and in [18] was “inactive” throughout. The Potency result in [19] and in test [20] was “inactive” each time. Also, the result in test [11], in test [15] and in [16] was inactive. The Potency in test [9] is 9.23 µM (active); in test [6], 46.2 µM (active); in test [1], 108 µM (active); in test [2], 23.4 µM (active); in test [4], 29.2 µM (active).

As for `CO/C=C(/C(=O)OC)c1ccccc1Oc1cc(Oc2ccccc2C#N)ncn1`, the Potency result in test [10], in [12], in [13], in [14], in test [17] and in test [19] was “inactive” each time. In addition, the compound was classed as inactive in test [11], in test [15], in [16] and in test [8]. Also, the Potency in test [20] is 0.103 µM (active); in test [9], 16.4 µM (active); in test [1] it was 0.678 µM (active); in [3], 5.18 µM (active); in [4], 51.8 µM (active).

Consider `O=C(c1ccccc1)C(Cl)Cl`, for which the Potency in [9] is 68.6 µM (active). The Potency result in test [3], in test [4] and in test [5] was “inactive” in each case. In addition, the result in [7] and in test [8] was inactive.

Turning to `Oc1ccc(Cl)cc1Cc1cc(Cl)ccc1O`, the Potency entry in [6] is “inactive”.

For the compound `Nc1cccc([N+](=O)[O-])c1`, the result in test [7] was inactive.

Consider `Clc1ccccc1-c1ccccc1Cl`, for which the Potency result in test [10], in test [12], in test [13], in [14], in test [17] and in test [18] was “inactive” in each case. The Potency result in [19], in [20] and in test [5] was “inactive” throughout. In addition, the result in test [11], in [15] and in test [16] was inactive. Besides, the Potency in test [1] was 64.5 µM (active).

With `Brc1ccc(Br)c(Br)c1`, the compound was classed as inactive in [7].

`Cc1cccc(C)c1[N+](=O)[O-]`: the result in test [7] was inactive.

For `Cc1cccc([N+](=O)[O-])c1C`, the compound was called inactive in test [7].

Consider `O=P(O)(O)C(Cl)(Cl)P(=O)(O)O`, for which the result in test [16] was inactive.
